Results from PubChem BioAssay AID1347416 (National Center for Advancing Translational Sciences (NCATS), 2020).
Out of some 4,100 compounds screened, about 1,600 (39%) were called active. Inconclusive results (about 25%) are left out. Calls follow the shape of the dose curve; as a rule, active = well fitted inhibition curve with a large enough effect; inconclusive = small, poorly fitted or top-dose-only effect; inactive = no such curve, though single readings can be large or run the other way. The list shows a part of the results.

Test: qHTS Validation assay for Inhibitors of Plasmodium falciparum Dd2 growth in vitro; also: nearly all actives have a fitted effect of over 70% in size
Conditions: P. falciparum Dd2 in RBCs, SYBR Green growth, 72 h; series mostly up to 28.7 µM; activity change, negative = inhibition: at the top concentration
Source text: Malaria, a parasitic disease spread to humans through the bite of a Plasmodium infected Anopheles mosquito, continues to be a global health burden affecting millions of people, with an estimated 228 million cases and 405,000 deaths in 2018. Concerns about safety and limitations of current antimalarial treatments strongly emphasize the need to develop new therapeutic options. The scarce number of chemotypes and validated drug targets with efficacy against the liver stage, have hindered development of new antimalarials. To address this, a chemoprophylactic drug discovery effort was conducted through a combined phenotypic high-throughput asexual blood stage and liver stage screen, providing a robust foundation to identify liver-stage active lead chemotypes. Compounds were initially screened against Plasmodium falciparum Dd2 strain parasites using a in vitro SYBRGreen-1 based 72 hr proliferation assay to identify novel chemotypes to advance to liver stage assays. NIH/NCATS Early Translation Branch Assay Submitter (PI): Anton Simeonov Ph.D.
[…] Assay Protocol: PROTOCOL TABLE (as described by Inglese et al., 2007) SEQUENCE No. (e.g., 1, 2, 3, etc.); PARAMETER (e.g., Cells, Incubation, Reagent, etc.); VALUE; DESCRIPTION SEQUENCE, Parameter, Description 1; Reagent; 3 uL complete malaria growth medium, 1536 TC treated Black clear bottom plate 2; Controls; 23 nL positive control artesunate (300 nM final) to column 1; Neutral control DMSO to columns 2-4 3; Compound; 23 nL of compounds in dose response concentration (29 uM to 0.5 nM final) 4; Reagent; 5 uL malaria infected red blood cells (2.5% hematocrit final, 0.3% parasitemia 5; Time; 72 hours at 37C (5% O2, 5% CO2, 90% N2; 95% Rh) 6; Reagent; 2 uL lysis buffer/SYBRGreen-1, 25 sec shake immediately following dispense 7; Time; ~16 hours at 37C (5% O2, 5% CO2, 90% N2; 95% Rh) 8; Detector; EnVision (PerkinElmer) bottom read at 485/14nm excitation and 535/25 nm emission NOTES (numbers refer to sequence above): 1; Complete Malaria Growth Media: 1X RPMI-1640 w/L-glutamine, 5.5g/L Albumax II, 367 uM Hypoxanthine, 25 mM HEPES, 0.25% Sodium Bicarbonate, 35 uM Gentamicin sulfate 2; Controls were added using the Kalypsis Pintool (Wako USA) equipped with 1536 pinhead 3; Compounds were added in a 7-point, titration with a high final concentration of 29 uM by Pintool from seven inter-plate titrations of library plates and two DMSO control plates at the beginning and end (see Yasgar et al., 2008). 4; Red blood cells infected with Plasmodium falciparum Dd2 parasites were used. 6; Lysis buffer: 20 mM Tris-HCl, 10 mM EDTA, 0.16% Saponin, 1.6% Triton-X, 10X SYBR Green. REFERENCE: Inglese J, Shamu CE, Guy RK. 2007. Reporting data from high-throughput screening of small-molecule libraries. Nat Chem Biol. doi:10.1038/nchembio0807-438 Yasgar A, Shinn P, Jadhav A, Auld D, Michael S, Zheng W, Austin CP, Inglese J, Simeonov A. 2008. Compound Management for Quantitative High-Throughput Screening. J Lab Autom 13:79-89. doi:10.1016/j.jala.2007.12.004
% is scaled to controls: 0 for no effect and ±100 for the full control effect; potency is read from the fitted curve at half-maximal effect.

Activity change, negative = inhibition, inactive:
COC(=O)c1c(NC(=O)/C(C#N)=C/c2ccc(OC)cc2)sc2c1CCC2 23.8%
O=C(c1ccc2[nH]ncc2c1)N1CCOCC12CCN(CCCc1ccccc1)CC2 -9.68% [at 43.1 µM]
CC(=O)Nc1cccc(C(=O)NC2CCCN(c3cc(-c4ccc(Cl)cc4)[nH]n3)C2)c1 (stereo unspecified) -18.7%
Cc1ccc(S(=O)(=O)N2CCC(C(=O)NCC3CC3)CC2)cc1 18.4%
CCSc1nnc(SCC(=O)c2c(N)n(C)c(=O)n(C)c2=O)s1 -13.4%
COc1cccc(NC(=O)CSc2nc3cc(OC)c(OC)cc3c3nc(-c4ccccc4)nn23)c1 42.6%
COc1ccccc1CC(=O)N1CCC2(CC1)N=C(c1cccc(Br)c1)NO2 -7.17%
Cc1ccsc1CN1CC(Oc2ccccc2C(=O)NC2CC2)C1 -24.7%
Cn1cc(C(=O)N2CCN(c3ccccc3)CC2)c(=O)c2cc(S(=O)(=O)N3CCCC3)ccc21 16.1%
Cc1nc(-c2ccc(Cl)cc2)sc1CCNC(=O)c1ccco1 -10.7%
O=C(c1ccccc1F)N1CCCC2(C1)C(=NC1CCCC1)NC(=O)N2c1cc(F)cc(F)c1 (stereo unspecified) 9.15%
COc1ccc(S(=O)(=O)N2CCCC(Cc3noc(-c4ccncc4)n3)C2)cc1 (stereo unspecified) 4.86%
CN(Cc1ccccc1F)C1CCc2ccccc21 (stereo unspecified) -5.87% [at 43.1 µM]
COc1ccc(-c2ccc3c(n2)CN(Cc2csc(C)n2)C(=O)CO3)cc1F -22.2% [at 43.1 µM]
CCOc1ccc(-c2cc3c(=O)n(CCNC(=O)c4ccccc4OC)ccn3n2)cc1 -7.19%
CN(C)c1cc(=O)c2ccnc(-c3ccccc3F)c2o1 0% [at 57.5 µM]
COc1ccc(C(=O)OCCc2cc3ccccc3c(=O)o2)cc1 24.1%
Cc1noc(C2CC3(CCN(C(=O)c4cccn4C)CC3)CN2C)n1 (stereo unspecified) 4.95%
Cc1noc(-c2ccn3c(CNC(=O)c4ccncc4)nnc3c2)n1 -2.17%
CCCc1nnc([C@H]2CCN(C(=O)c3ccccc3)C2)o1 -19.5% [at 57.5 µM]
Cc1ccc(-c2onc3ccc(C(=O)O)cc23)cc1 19.2%
O=C(NC1CCCC1)N1CCC(Cc2nncn2CC2CC2)CC1 22.2%
CCc1nc2ccc(C(=O)NCc3ccccc3C)cc2nc1CC 6.91%
COc1ccc(Br)cc1C1C(C(=O)Nc2ccc(C)cc2C)=C(C)Nc2ncnn21 (stereo unspecified) 66.2%
Cc1nnc2n1CCC(N(C)S(=O)(=O)c1cn(C)cn1)CC2 (stereo unspecified) 10.2%
CC1CCN(c2nc3ccc(C(=O)O)cc3s2)CC1 68.3%
COc1ccccc1N(CC(=O)Nc1cc(C)cc(C)c1)S(C)(=O)=O 20.6%

Potency, active:
O=c1[nH]c(N2CCOCC2)nc2c1CCN(Cc1ccccc1Br)CC2 15 µM
COc1ccc(CNC(=O)C2CCN(c3nc(-c4ccccc4)nc4c3CCC4)CC2)cc1 7.5 µM
N=c1ccn(CC(=O)c2ccc(-c3ccccc3)cc2)cc1 0.944 µM
C=CCOC(=O)Nc1nc2c(s1)C[C@@H]1[C@](C)(CO)[C@H](O)CC[C@@]1(C)[C@@H]2CC(=O)NC1CCCCC1 3.76 µM
CCOc1ccc(-c2nonc2NC(=O)c2ccc(C)cc2)cc1OCC 1.68 µM
CCc1ccc(S(=O)(=O)c2nnn3c2nc(Nc2ccc(F)cc2)c2cc(Cl)ccc23)cc1 2.11 µM
CCCn1c2c(c(=N)c3c1CCC3)CCC2 13.3 µM
COc1ccc(C(CCN2CCCCC2)c2c(O)cc(OC)cc2OC)cc1 (stereo unspecified) 1.33 µM
CCN1CCN(c2cc(C)c3cc(NC(=O)/C=C/c4ccc(OCCC(C)C)cc4)ccc3n2)CC1 2.11 µM
O=C(Oc1c(CN2CCOCC2)cc(Cl)c2cccnc12)c1ccccc1Br 7.5 µM
O=C(Nc1ccc2c(N3CCCC3)ncnc2c1)c1ccc(Br)cc1 4.73 µM
CCCCN(CCCC)CC(O)Cn1cc(/C=C/C(=O)c2ccccc2)c2ccccc21 (stereo unspecified) 1.68 µM
Cc1cc(N2CCC(N(C)C3CCCC3)CC2)nc2cc(O)ccc12 5.96 µM
COc1ccc(OC)c(S(=O)(=O)Nc2ccc(O)c3ccccc23)c1 8.41 µM
COc1ccc(NC(=O)c2nnn3c2CN(Cc2cccc(Cl)c2)C(=O)CC3)c(C)c1 2.17 µM
COC(=O)c1cnn(-c2ccc(C(=O)Nc3ccc(OC(F)(F)F)cc3)cc2)c1N 4.73 µM
COc1ccccc1CN1CCOCC2(C1)CN([S+](=O)([O-])c1ccccc1)C2 12.2 µM
Cc1noc(C)c1-c1cc2c(cc(-c3ccccc3)n2C)c(-c2ccnn2C)n1 8.63 µM
CCN(CC)CC(O)COc1ccccc1C(=O)CCc1ccccc1 (stereo unspecified) 1.5 µM
